Source: PubChem BioAssay AID1159580 (chemical genetic matrix, 2015)
About 2,000 (36%) of roughly 5,500 compounds were called active. Roughly 18% stayed inconclusive and do not appear here. This is one part of the list. Values without a mark were called inactive. Rule as the data show it: active = normalized growth mostly below about 0.91 (no sharp cut-off); inconclusive = no clear call, values can overlap the other calls; inactive = mostly above about 0.92.

Experiment: chemical genetic growth profiling, strain panel (AID 1159580);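 also: tested at 20 µM; growth read once vehicle control cultures reached saturation at 30 °C; 1 = growth at the plate median or of vehicle wells; lower values mean less growth of the strain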
Settings: S. cerevisiae deletion strains, growth OD
[1] = locus YAL040C, strain CLN3, hits give low values
[2] = locus YCL061C, strain MRC1 (second series), hits give low values
[3] = locus YDR150W, strain NUM1, hits give low values
[4] = locus YDR363W, strain ESC2, hits give low values
[5] = locus YER002W, strain NOP16, hits give low values
[6] = locus YGR078C, strain PAC10, hits give low values
[7] = locus YMR263W, strain SAP30, hits give low values
[8] = locus YNL153C, strain GIM3, hits give low values
[9] = locus YNL175C, strain NOP13, hits give low values
[10] = locus YNL197C, strain WHI3, hits give low values
[11] = locus YNL224C, strain SQS1, hits give low values
[12] = locus YOR083W, strain WHI5 (second series), hits give low values
[13] = locus YMR307W, strain GAS1, hits give low values
[14] = locus YNL322C, strain KRE1, hits give low values
[15] = locus YPL241C, strain CIN2, hits give low values

Cc1c2ccncc2c(C)c2c1[nH]c1ccccc12
normalized growth [1]: 0.101 (active)
normalized growth [2]: 0.0557 (active)
normalized growth [3]: 0.13 (active)
normalized growth [4]: 0.153 (active)
normalized growth [5]: 0.0868 (active)
normalized growth [6]: 0.0788 (active)
normalized growth [7]: 0.362 (active)
normalized growth (locus YNL128W, strain TEP1, hits give low values): 0.083 (active)
normalized growth [8]: 0.0799 (active)
normalized growth [9]: 0.0703 (active)
normalized growth [10]: 0.0671 (active)
normalized growth [11]: 0.0631 (active)
normalized growth [12]: 0.079 (active)
normalized growth (locus YPL055C, strain LGE1, hits give low values): 0.101 (active)

COC(=O)c1cc2c(cn1)[nH]c1ccccc12
normalized growth [1]: 0.978
normalized growth [2]: 1
normalized growth [3]: 0.999
normalized growth [4]: 0.996
normalized growth [5]: 0.986
normalized growth [7]: 1
normalized growth [13]: 0.998
normalized growth [8]: 0.995
normalized growth [9]: 0.988
normalized growth [10]: 0.993
normalized growth [11]: 0.981
normalized growth [14]: 1.01
normalized growth [12]: 0.96
normalized growth [15]: 1

Cc1nccc2c1[nH]c1ccccc12
normalized growth (locus YAL013W, strain DEP1, hits give low values): 1.01
normalized growth (locus YAL021C, strain ccr4, hits give low values): 0.956
normalized growth (locus YAL026C, strain drs2, hits give low values): 0.975
normalized growth (locus YAL030W, strain snc1, hits give low values): 0.992
normalized growth [1]: 1.11
normalized growth (locus YBL061C, strain skt5, hits give low values): 0.975
normalized growth (locus YBR009C, strain hhf1, hits give low values): 0.971
normalized growth (locus YBR023C, strain chs3, hits give low values): 0.974
normalized growth (locus YBR171W, strain sec66, hits give low values): 0.969
normalized growth (locus YBR231C, strain swc5, hits give low values): 0.972
normalized growth (locus YBR279W, strain paf1, hits give low values): 0.991
normalized growth (locus YCL011C, strain gbp2, hits give low values): 0.965
normalized growth (locus YCL016C, strain dcc1, hits give low values): 0.99
normalized growth [2]: 1.01
normalized growth (locus YCL069W, strain vba3, hits give low values): 0.977
normalized growth (locus YCR088W, strain abp1, hits give low values): 0.977
normalized growth (locus YDL005C, strain med2, hits give low values): 0.965
normalized growth (locus YDL040C, strain nat1, hits give low values): 0.983
normalized growth (locus YDR001C, strain nth1, hits give low values): 0.991
normalized growth (locus YDR069C, strain doa4, hits give low values): 0.941
normalized growth (locus YDR137W, strain rgp1, hits give low values): 0.967
normalized growth (locus YDR159W, strain sac3, hits give low values): 0.989
normalized growth (locus YDR195W, strain ref2): 1.03
normalized growth (locus YDR297W, strain sur2, hits give low values): 0.976
normalized growth (locus YDR334W, strain swr1, hits give low values): 0.971
normalized growth (locus YDR335W, strain msn5, hits give low values): 0.975
normalized growth [4]: 1
normalized growth (locus YDR392W, strain spt3, hits give low values): 0.963
normalized growth (locus YEL003W, strain gim4, hits give low values): 0.983
normalized growth (locus YEL037C, strain rad23, hits give low values): 0.983
normalized growth (locus YEL061C, strain CIN8 (second series), hits give low values): 0.944
normalized growth [5]: 0.991
normalized growth (locus YER015W, strain faa2, hits give low values): 0.991
normalized growth (locus YER016W, strain bim1, hits give low values): 0.984
normalized growth (locus YER111C, strain swi4, hits give low values): 0.973
normalized growth (locus YER155C, strain BEM2 (second series), hits give low values): 0.954
normalized growth (locus YFR010W, strain ubp6, hits give low values): 0.955
normalized growth (locus YGL167C, strain pmr1, hits give low values): 0.996
normalized growth (locus YGL173C, strain kem1, hits give low values): 0.981
normalized growth (locus YGL227W, strain vid30, hits give low values): 0.976
normalized growth (locus YGL240W, strain doc1, hits give low values): 0.968
normalized growth (locus YGL253W, strain hxk2, hits give low values): 0.959
normalized growth [6]: 1.02
normalized growth (locus YHR013C, strain ard1, hits give low values): 0.951
normalized growth (locus YHR027C, strain rpn1, hits give low values): 0.996
normalized growth (locus YHR030C, strain SLT2, hits give low values): 1.05
normalized growth (locus YHR079C, strain IRE1, hits give low values): 1.06
normalized growth (locus YHR142W, strain chs7, hits give low values): 0.97
normalized growth (locus YJL092W, strain hpr5, hits give low values): 0.963
normalized growth (locus YJL095W, strain BCK1 (second series), hits give low values): 0.972
normalized growth (locus YJL095W, strain BCK1, hits give low values): 1.03
normalized growth (locus YJL115W, strain asf1, hits give low values): 0.975
normalized growth (locus YJL129C, strain trk1, hits give low values): 0.959
normalized growth (locus YJL154C, strain vps35, hits give low values): 0.981
normalized growth (locus YJL164C, strain tpk1, hits give low values): 0.993
normalized growth (locus YJL166W, strain qcr8, hits give low values): 0.972
normalized growth (locus YJL187C, strain SWE1, hits give low values): 0.962
normalized growth (locus YJR066W, strain TOR1, hits give low values): 0.972
normalized growth (locus YKL160W, strain elf1, hits give low values): 0.995
normalized growth (locus YKR026C, strain gcn3, hits give low values): 0.983
normalized growth (locus YKR091W, strain srl3, hits give low values): 0.973
normalized growth (locus YLL001W, strain dnm1, hits give low values): 0.977
normalized growth (locus YLL026W, hits give low values): 0.999
normalized growth (locus YLL041C, strain sdh2, hits give low values): 0.979
normalized growth (locus YLR027C, strain aat2, hits give low values): 0.995
normalized growth (locus YLR113W, strain HOG1, hits give low values): 1.04
normalized growth (locus YLR221C, strain rsa3, hits give low values): 0.971
normalized growth (locus YLR258W, strain gsy2, hits give low values): 0.991
normalized growth (locus YLR262C, strain YPT6 (second series), hits give low values): 0.956
normalized growth (locus YLR320W, strain mms22, hits give low values): 0.97
normalized growth (locus YLR342W, strain FKS1, hits give low values): 0.968
normalized growth (locus YLR357W, strain rsc2, hits give low values): 1.04
normalized growth (locus YLR370C, strain arc18, hits give low values): 0.968
normalized growth (locus YLR384C, strain iki3, hits give low values): 0.996
normalized growth (locus YML120C, strain ndi1, hits give low values): 0.982
normalized growth (locus YMR058W, strain fet3, hits give low values): 0.983
normalized growth (locus YMR125W, strain sto1, hits give low values): 1.02
normalized growth (locus YMR129W, hits give low values): 0.984
normalized growth (locus YMR205C, strain PFK2, hits give low values): 1.01
normalized growth (locus YMR231W, strain pep5, hits give low values): 0.977
normalized growth [13]: 1.01
normalized growth (locus YNL071W, strain lat1, hits give low values): 0.973
normalized growth [9]: 0.39 (active)
normalized growth (locus YNL183C, strain NPR1, hits give low values): 0.993
normalized growth [10]: 0.955
normalized growth (locus YNL209W, strain ssb2, hits give low values): 0.993
normalized growth (locus YNL248C, strain rpa49, hits give low values): 0.955
normalized growth (locus YNL322C, strain KRE1 (second series), hits give low values): 0.993
normalized growth [14]: 1.01
normalized growth (locus YNR049C, strain mso1, hits give low values): 0.976
normalized growth (locus YOR001W, strain rrp6, hits give low values): 0.943
normalized growth (locus YOR070C, strain gyp1, hits give low values): 0.98
normalized growth (locus YOR080W, strain dia2, hits give low values): 0.986
normalized growth [12]: 1.03
normalized growth (locus YOR083W, strain WHI5, hits give low values): 0.994
normalized growth (locus YOR106W, strain vam3, hits give low values): 0.958
normalized growth (locus YOR231W, strain MKK1, hits give low values): 1.06
normalized growth (locus YOR265W, strain rbl2, hits give low values): 0.972
normalized growth (locus YOR270C, strain vph1, hits give low values): 0.913
normalized growth (locus YOR290C, strain snf2, hits give low values): 0.994
normalized growth (locus YPL051W, strain arl3, hits give low values): 0.988
normalized growth (locus YPL078C, strain atp4, hits give low values): 0.972
normalized growth (locus YPL106C, strain sse1, hits give low values): 0.978
normalized growth (locus YPL240C, strain hsp82, hits give low values): 0.986
normalized growth [15]: 1.01
normalized growth (locus YPL256C, strain CLN2, hits give low values): 1.04
